Experimental data: PubChem BioAssay AID463173 (ICCB-Longwood Screening Facility, Harvard Medical School, 2010)
The campaign covered roughly 52,000 compounds. About 4,300 (8.3%) were called active. The entries come from a sample that favours actives as a whole. A number with no mark means an inactive call. Rule as the data show it: active = survival mostly below about 52% (no sharp cut-off); inactive = mostly above about 56%.

System: DeltatarO mutant
Assay: S. aureus survival, RN4220 and DeltatarO strains – OD600, teichoic acid synthesis inhibitors, primary screen (AID 463173)
Conditions: S. aureus RN4220 wild type/DeltatarO growth, OD600, 18 h, hits give low values, screened at 18.75 µg/mL (by protocol)

Compound | survival
Cc1cc(C)n(-c2nc(C)c(C)c(=O)n2CC(=O)Nc2ccc(Cl)c(Cl)c2)n1 | 82%
CCS(=O)(=O)c1c(Nc2cc(C)ccc2C)sc(C(=O)c2ccccc2)c1N | 90%
CCN(CCCNC(=O)c1ccc(Sc2ccc(Cl)cc2)c(NC(C)=O)c1)c1cccc(C)c1 | 89%
COC(=O)c1ccc(Cl)cc1NC(=O)N1CC2CCCN2c2ccccc21 (configuration not stated) | 71%
COc1ccccc1-c1noc(CSc2nc3ccc(C)cc3[nH]2)n1 | 102%
Cc1ccc(-c2cc(C(=O)NCc3cnn(C)c3C)c3cc(Br)ccc3n2)cc1 | 36% (active)
CCOC(=O)c1ccc(-c2ccc(C=C(C#N)C#N)o2)cc1 | 87%
Cc1ccc(NC(=O)CSc2n[nH]c(-c3ccc(F)cc3)n2)cc1F | 128%
COc1cccc(-c2ccc3c(N)c(C(=O)Nc4ccc(Cl)cc4F)sc3n2)c1 | 59%
COc1cccc(-c2nc(S(=O)(=O)c3ccccc3)c(NCc3ccccc3)o2)c1 | 61%
COc1ccc(C(=O)Nc2ccc3nc4n(c(=O)c3c2)CCCCC4)cc1OC | 91%
Cc1ccc2cc(CN(C(=O)c3cccc(Cl)c3)c3ccccc3)c(=O)[nH]c2c1 | 74%
Cc1ccc(C(=O)c2oc3ccccc3c2NC(=O)c2cc(-c3ccccc3)on2)cc1 | 77%
Cc1cccc(N(CC(=O)NCCSc2ccc(Cl)cc2)S(C)(=O)=O)c1C | 38% (active)
O=C(Nc1ccc2oc(-c3cccnc3)nc2c1)c1ccc(-c2ccc(OC(F)(F)F)cc2)o1 | 79%
COc1cc(C(=O)NCc2nnnn2-c2ccc(C)c(C)c2)cc(OC)c1OC | 98%
CC(C)Cc1nn2c(=O)cc(COC(=O)c3ccccc3NC(=O)c3ccccc3)nc2s1 | 117%
Cc1nc(C)c(-c2ccc(SCC(=O)Nc3ccc(C)c(F)c3)nn2)s1 | 93%
O=S(=O)(c1ccc2[nH]c3c(c2c1)CCCCC3)N1CCN(c2ccccc2)CC1 | 91%
Cc1cccc(CC(=O)NC2CC(=O)N(c3cccc(F)c3)C2)c1 (configuration not stated) | 67%
CCOc1ccc(-c2cc(C(=O)NCc3ccc(C)cc3)c3ccccc3n2)cc1 | 87%
CCOc1ccc(NC(=O)c2nc(S(=O)(=O)Cc3ccccc3F)ncc2Cl)cc1 | 11% (active)
Cc1cccc(CNC(=O)CCCn2c(=O)c3cccn3c3ccc(F)cc32)c1 | 79%
COc1ccc(NC(=O)c2c(NCc3cccs3)sc3c2CCCCC3)c(OC)c1 | 69%

Compound | survival
Oc1ccc(Nc2nc(-c3ccc(O)cc3)cs2)cc1 | 1% (active)
Cc1cccc(OCCCCn2c(C3CC(=O)N(c4ccccc4Cl)C3)nc3ccccc32)c1 (configuration not stated) | 10% (active)
CC(C)c1nnc(NC(=O)c2nc(SCc3ccc(F)cc3)ncc2Cl)s1 | 24% (active)
Cc1c(-c2ccccc2)nc2c(Cl)cccc2c1C(=O)OCC(=O)c1ccc(F)cc1 | 75%
Cc1ccc(CN(Cc2ccco2)C(=O)COc2cc(C)c(Cl)c(C)c2)cc1 | 58%
CCOc1ccccc1Nc1nc2ccccc2nc1NS(=O)(=O)c1ccc(Cl)cc1 | 79%
Cn1cnc2c(=O)oc3ccc(S(=O)(=O)N4CCN(c5cccc(C(F)(F)F)c5)CC4)cc3c21 | 108%
O=C(CSc1nnc(-c2cccs2)o1)Oc1ccccc1Cl | 81%
Brc1ccccc1-n1ncc2c1ncn1nc(Cc3ccccc3)nc21 | 74%
CC(=O)c1ccc(-n2c(CCC(=O)O)ccc2-c2cccs2)cc1 | 65%
CC(C(=O)O)N1CCCCC1 (configuration not stated) | 79%
CCN(CC)CCNC(=O)c1c(C)oc2ncn(C)c(=O)c12 | 91%
COC(=O)c1ccccc1NC(=O)Cn1nnc2sc(-c3ccccc3)cc2c1=O | 52%
O=C(NN=C1CCCCC1)c1n[nH]c2c1CCC2 | 97%
CC(=O)c1ccc(N2CCN(C(=O)NCc3noc4ccc(C)cc34)CC2)cc1 | 45%
Nc1nn(-c2ccccc2)nc1C(=O)OCc1ccc(Cl)cc1 | 44% (active)
COc1cccc(CNC(=O)c2c3c(nc4ccccc24)C(=O)N(C2CCCCC2)C3)c1 | 46% (active)
Cc1ccccc1NC(=O)Cn1c(=O)n(CCCCCC(=O)NCc2ccc3c(c2)OCO3)c(=O)c2sccc21 | 84%
O=C(C1CCCN(S(=O)(=O)c2cccs2)C1)N1CCN(c2ccccc2F)CC1 (configuration not stated) | 85%
CCCSc1nnc2c(n1)OC(c1sccc1C)Nc1ccccc1-2 (configuration not stated) | 79%
Cc1ccc(Cl)cc1N1CCN(C(=O)C2CCN(Cc3nc(-c4ccc(Cl)cc4)oc3C)CC2)CC1 | -9% (active)
CCc1ccc(OCCCn2c(-c3ccc(Cl)cc3)nc3ccccc3c2=O)cc1 | 44% (active)
CCNC(=O)CC1C(=O)N(c2cccc(OC)c2)C(=O)N1Cc1ccc(OC)c(OC)c1 (configuration not stated) | 80%
